The source made the active and inactive calls. Unless noted, how the calls were made is not given here.
Experiments:
[1] = anti-His antibody binders, primary screen, artefact control for SMM control protein annotation, biochemical, small-molecule microarray, 635 nm fluorescence (AID 1128); settings: anti-His Alexa647 antibody binding, higher = more signal;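 further: score merges feature fluorescence with signal-to-noise for each printed compound spot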
[2] = system: Human papillomavirus type 1a E7 protein (residues 1-88); test: HPV1a E7 small-molecule binders, primary screen, biochemical, small-molecule microarray, residues 1-88, 635 nm (AID 1129); settings: small-molecule microarray binding, fluorescence 635 nm; higher = more signal
[3] = target: Focal adhesion kinase 1 (Homo sapiens) (UniProt Q05397); test: small-molecule microarray binders of FAK, primary screen, biochemical, 635/667 nm fluorescence, BSA, DTT (AID 1130); settings: PTK2 binding, 635 nm fluorescence, higher = more signal;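 further: composite of spot emission at 667 nm and signal to noise over triplicate slides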
[4] = system: Fibrinogen (Alexa647-labelled); test: fibrinogen binders on compound microarrays, profiling panel, artefact control for SMM control-protein annotation, biochemical, small-molecule microarray, 635/667 nm fluorescence (AID 1131); settings: fibrinogen-A647 binding fluorescence, higher = more signal;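 further: z-score merges 667 nm fluorescence with per-spot signal-to-noise over triplicate slides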
[5] = target: Follistatin (Homo sapiens) (UniProt P19883); test: follistatin binders on small-molecule microarrays, primary screen, biochemical, small-molecule microarray, 635/667 nm fluorescence (AID 1132); settings: FST binding, 635 nm fluorescence, higher = more signal
[6] = target: Fibroblast growth factor 2 (Homo sapiens) (UniProt P09038); test: FGF2 binders on small-molecule microarrays, primary screen, biochemical, small-molecule microarray, 635/667 nm fluorescence (AID 1133); settings: small-molecule microarray binding, FGF2, fluorescence 635/667; higher = more signal
[7] = mitochondrial membrane potential change in A549 cells, profiling panel, cell-based, JC-1 fluorescence, basal, 24 h, 100 nL (AID 1138); settings: higher = more signal;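 further: A549 lung adenocarcinoma cells under basal conditions with no added stimulus; test concentration not given here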
Lefty1 = Lefty1 binders on small-molecule microarrays, primary screen, biochemical, small-molecule microarray, 635/667 nm fluorescence (AID 1139); settings: small-molecule microarray binding, fluorescence 635/667; higher = more signal
[8] = system: wheat germ agglutinin (Triticum aestivum), Alexa647-labelled; test: wheat germ agglutinin binders on compound microarrays, profiling panel, artefact control for SMM control-protein annotation, biochemical, small-molecule microarray, 635/667 nm fluorescence (AID 1140); settings: WGA-A647 binding, 635 nm fluorescence, higher = more signal;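 further: score merges 667 nm feature emission with signal to noise over triplicate slides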
[9] = target: Luciferin 4-monooxygenase (Photinus pyralis) (UniProt P08659); test: firefly luciferase enzyme inhibitors, primary screen, biochemical, luminescence, purified enzyme, 2006 set (AID 1141); settings: SteadyGlo luminescence, 30 min, higher = more signal, called active from +8 up or from −8 down;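 further: cell-free assay with purified firefly luciferase at 100 ng per well in PBS; test concentration not given here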
[10] = system: Wnt5a (protein binding on small-molecule microarray); test: Wnt5a binders on small-molecule microarray, primary screen, biophysical, 635/667 nm fluorescence (AID 1142); settings: 635 nm fluorescence, higher = more signal;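 further: fluorescence read at 667 nm with signal to noise per printed feature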
[11] = cell viability in Huh7 cells, primary screen, cytotoxicity control for HCV replication inhibitor project, CellTiter-Glo luminescence, basal, 48 h (AID 1143); settings: Huh7 HCV replicon, higher = more signal, called active from +8 up or from −8 down;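 further: Huh7 hepatoma cells carrying a hepatitis C replication reporter with no stimulus; test concentration not given here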
[12] = P. aeruginosa biofilm formation inhibitors, primary screen, PAO1 strain, BacTiter-Glo luminescence, LB-PBS (AID 1144); settings: 12 h, higher = more signal
[13] = CREB reporter modulators without forskolin, primary screen, cell-based, PC12, CRE-LacZ reporter, unstimulated (AID 1145); settings: no forskolin, luminescence, 4.5 h, higher = more signal, called active from +8 up or from −8 down
[14] = CREB reporter modulators under forskolin, primary screen, cell-based, PC12, CRE-LacZ reporter, forskolin-stimulated (AID 1146); settings: luminescence, 4.5 h, higher = more signal, called active from +8 up or from −8 down;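 further: PC12 cells with 6xCRE LacZ reporter stimulated by forskolin 10 µM; beta-galactosidase reporter signal reflecting CREB driven transcription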
[15] = target: Streptavidin (Streptomyces avidinii) (UniProt P22629); test: streptavidin binders on small-molecule microarray, primary screen, artefact control for SMM compound annotation, biophysical, 635/667 nm fluorescence (AID 1147); settings: streptavidin binding, higher = more signal;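 further: signal reflects streptavidin binding to arrayed compounds as a control protein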
[16] = small-molecule binders of probe aInhba, primary screen, biochemical, small-molecule microarray, 635/667 nm fluorescence (AID 1148); settings: higher = more signal;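 further: score merges 667nm spot fluorescence with signal-to-noise for antibody binding to printed compounds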
Torsin-1A (Homo sapiens) [17] = target: Torsin-1A (Homo sapiens) (UniProt O14656); test: torsin A binders from cell lysate, primary screen, small-molecule microarray, wild-type, 635/667 nm (AID 1149); settings: COS7 hTOR1A-WT lysate, 635 nm fluorescence, higher = more signal
Torsin-1A (Homo sapiens) [18] = target: Torsin-1A (Homo sapiens) (UniProt O14656); test: small-molecule binders of mutant TOR1A in lysate, primary screen, cell lysate, small-molecule microarray, COS7 lysate, 635/667 nm fluorescence (AID 1150); settings: COS7 hTOR1A mutant lysate, 635 nm fluorescence, higher = more signal;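 further: score pools 667 nm emission and signal to noise measuring lysate protein binding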
[19] = system: Sonic hedgehog protein (Shh); test: small-molecule binders of Shh protein, primary screen, biochemical, small-molecule microarray, 635/667 nm fluorescence (AID 1151); settings: small-molecule microarray binding, 635 nm fluorescence; higher = more signal;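 further: Shh protein binding to compounds spotted on small-molecule microarray slides; score combines spot fluorescence intensity with signal-to-noise across triplicate slides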

Chain of Follistatin (Homo sapiens) (P19883 whole entry, looked up): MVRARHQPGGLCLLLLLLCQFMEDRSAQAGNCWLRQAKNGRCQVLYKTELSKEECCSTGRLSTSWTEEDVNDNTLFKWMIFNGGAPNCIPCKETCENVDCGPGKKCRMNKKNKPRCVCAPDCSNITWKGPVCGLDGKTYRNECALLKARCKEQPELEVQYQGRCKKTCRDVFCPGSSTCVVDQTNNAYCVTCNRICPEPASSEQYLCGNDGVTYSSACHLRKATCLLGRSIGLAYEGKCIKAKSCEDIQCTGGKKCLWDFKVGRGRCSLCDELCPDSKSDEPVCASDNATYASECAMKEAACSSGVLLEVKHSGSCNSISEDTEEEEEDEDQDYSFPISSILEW
Chain of Torsin-1A (Homo sapiens) (O14656 whole entry, looked up): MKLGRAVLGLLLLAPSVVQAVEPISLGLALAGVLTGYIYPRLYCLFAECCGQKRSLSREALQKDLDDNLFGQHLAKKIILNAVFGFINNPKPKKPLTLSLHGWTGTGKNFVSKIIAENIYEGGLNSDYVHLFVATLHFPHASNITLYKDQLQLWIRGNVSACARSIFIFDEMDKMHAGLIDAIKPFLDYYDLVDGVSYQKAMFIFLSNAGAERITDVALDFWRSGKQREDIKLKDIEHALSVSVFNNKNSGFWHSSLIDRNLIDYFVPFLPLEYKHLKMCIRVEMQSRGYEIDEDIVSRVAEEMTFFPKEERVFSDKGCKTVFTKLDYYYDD
Chain of Luciferin 4-monooxygenase (Photinus pyralis) (P08659 whole entry, looked up): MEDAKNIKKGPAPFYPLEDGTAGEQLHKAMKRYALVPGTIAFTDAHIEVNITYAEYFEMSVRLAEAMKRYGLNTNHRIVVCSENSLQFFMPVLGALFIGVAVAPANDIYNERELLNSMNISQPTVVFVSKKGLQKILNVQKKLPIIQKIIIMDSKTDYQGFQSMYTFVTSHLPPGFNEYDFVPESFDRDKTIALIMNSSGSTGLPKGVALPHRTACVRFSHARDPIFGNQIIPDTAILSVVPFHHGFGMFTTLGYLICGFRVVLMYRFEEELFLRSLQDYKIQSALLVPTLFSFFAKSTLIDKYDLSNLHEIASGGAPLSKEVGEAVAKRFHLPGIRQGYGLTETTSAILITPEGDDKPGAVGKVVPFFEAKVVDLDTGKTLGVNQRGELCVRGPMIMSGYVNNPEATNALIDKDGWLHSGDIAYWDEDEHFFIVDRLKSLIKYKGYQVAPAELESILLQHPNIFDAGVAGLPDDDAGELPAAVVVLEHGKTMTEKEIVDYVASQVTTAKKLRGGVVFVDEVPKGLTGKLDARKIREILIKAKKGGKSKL
Chain of Focal adhesion kinase 1 (Homo sapiens) (Q05397 whole entry, looked up): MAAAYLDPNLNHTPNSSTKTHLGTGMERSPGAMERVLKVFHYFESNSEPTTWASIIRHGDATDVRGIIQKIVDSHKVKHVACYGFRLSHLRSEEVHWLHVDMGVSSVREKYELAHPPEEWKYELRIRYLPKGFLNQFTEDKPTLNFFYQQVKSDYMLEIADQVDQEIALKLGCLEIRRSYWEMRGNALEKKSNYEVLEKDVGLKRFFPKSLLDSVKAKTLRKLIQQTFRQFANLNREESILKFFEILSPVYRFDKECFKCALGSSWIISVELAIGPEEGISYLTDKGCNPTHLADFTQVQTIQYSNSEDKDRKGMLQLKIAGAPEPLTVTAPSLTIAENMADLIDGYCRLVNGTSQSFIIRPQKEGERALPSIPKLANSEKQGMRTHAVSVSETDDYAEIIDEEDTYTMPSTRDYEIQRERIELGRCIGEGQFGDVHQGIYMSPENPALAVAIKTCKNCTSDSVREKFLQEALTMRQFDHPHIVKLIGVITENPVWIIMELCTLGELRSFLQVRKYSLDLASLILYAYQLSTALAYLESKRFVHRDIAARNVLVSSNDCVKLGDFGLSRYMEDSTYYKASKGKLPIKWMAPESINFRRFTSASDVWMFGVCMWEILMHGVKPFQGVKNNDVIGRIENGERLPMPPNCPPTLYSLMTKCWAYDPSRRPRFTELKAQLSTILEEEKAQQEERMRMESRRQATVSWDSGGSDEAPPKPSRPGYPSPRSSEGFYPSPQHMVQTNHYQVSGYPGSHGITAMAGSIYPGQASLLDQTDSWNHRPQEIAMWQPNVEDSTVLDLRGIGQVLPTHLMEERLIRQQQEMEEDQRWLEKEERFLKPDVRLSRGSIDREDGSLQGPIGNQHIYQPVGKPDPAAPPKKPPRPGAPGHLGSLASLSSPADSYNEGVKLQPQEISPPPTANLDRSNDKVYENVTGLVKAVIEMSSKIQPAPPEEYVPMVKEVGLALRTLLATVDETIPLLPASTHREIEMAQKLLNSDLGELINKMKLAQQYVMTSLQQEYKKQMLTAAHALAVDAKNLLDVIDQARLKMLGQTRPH
Chain of Streptavidin (Streptomyces avidinii) (P22629 whole entry, looked up): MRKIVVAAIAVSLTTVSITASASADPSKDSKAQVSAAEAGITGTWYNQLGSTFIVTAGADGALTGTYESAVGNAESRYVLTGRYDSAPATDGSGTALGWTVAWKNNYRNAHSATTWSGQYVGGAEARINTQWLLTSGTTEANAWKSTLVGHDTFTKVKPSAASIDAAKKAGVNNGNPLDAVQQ
Chain of Fibroblast growth factor 2 (Homo sapiens) (P09038 whole entry, looked up): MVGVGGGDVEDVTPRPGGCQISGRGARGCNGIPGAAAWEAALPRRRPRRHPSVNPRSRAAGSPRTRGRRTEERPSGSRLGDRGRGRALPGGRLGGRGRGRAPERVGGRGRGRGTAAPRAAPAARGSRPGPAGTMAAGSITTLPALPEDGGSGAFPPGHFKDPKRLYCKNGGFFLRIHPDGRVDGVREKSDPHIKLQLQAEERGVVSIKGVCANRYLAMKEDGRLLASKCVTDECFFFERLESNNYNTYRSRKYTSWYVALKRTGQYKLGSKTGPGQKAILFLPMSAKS

Compound | composite z-score [1] | composite z-score [2] | composite z-score [3] | composite z-score [4] | composite z-score [5] | composite z-score [6] | z-score [7] | composite z-score (Lefty1) | composite z-score [8] | z-score [9] | composite z-score [10] | z-score [11] | z-score [12] | z-score [13] | z-score [14] | composite z-score [15] | composite z-score [16] | composite z-score (Torsin-1A (Homo sapiens) [17]) | composite z-score (Torsin-1A (Homo sapiens) [18]) | composite z-score [19]
CCOC(=O)C1=CC[C@@H](c2ccccc2)N(S(=O)(=O)c2ccc(C)cc2)[C@H]1C=C(C)C | 0.875 | 1.22 | 0.503 | 0.911 | 0.97 | 0.481 | 2.58 | 0.811 | 0.546 | 2.12 (inactive) | 0.367 | -4.76 (inactive) | 0.514 (inactive) | -0.378 (inactive) | 0.807 (inactive) | 1.44 | 0.246 | 0.258 | 1.46 | 0.839
CC1=C2[C@@H](CCc3ccccc3)OB(O)C[C@@H]2[C@@H]2C(=O)C=CC(=O)[C@@H]2C1 | 0.892 | 0.339 | -0.512 | 0.565 | 1.12 | 1 | -1.2 | 0.845 | 0.469 | -3.34 (inactive) | 0.135 | -0.894 (inactive) | 0.0958 (inactive) | 14.1 (active) | 28.4 (active) | 0.537 | -0.0873 | 0.355 | 0.474 | 1.44
COc1ccc(C#Cc2ccc3c(c2)[C@]2(C(=O)N3)[C@H](C(=O)O)[C@H]3C(=O)O[C@H](c4ccccc4)[C@H](c4ccccc4)N3[C@@H]2c2ccc(OCCO)cc2)cc1 | 2.61 | 1.19 | 0.681 | 0.836 | 0.714 | 0.56 | -2.47 | 0.128 | 1.18 | -5.18 (inactive) | 0.356 | -0.969 (inactive) | -0.859 (inactive) | 0.272 (inactive) | 0.408 (inactive) | 1.59 | 0.399 | -0.0331 | 0.739 | 1.3
O=C1O[C@H](c2ccccc2)[C@H](c2ccccc2)N2[C@H]1[C@@H](C(=O)N1CCCCCCC1)[C@]1(C(=O)Nc3ccccc31)[C@H]2c1ccc(O)cc1 | 3.64 | 1.34 | 3.9 | 0.514 | 1.55 | 1.54 | 0.0754 | 1.85 | 1.77 | -0.809 (inactive) | 2.61 | -1.21 (inactive) | 0.387 (inactive) | -0.0566 (inactive) | -0.599 (inactive) | 4.14 | 2.28 | 3.49 | 3.61 | 1.55

— PubChem BioAssay
